# FBW7 act: human FBW7 E3 ligase activation, primary screen; Q969H0; AlphaScreen FBW7–phospho-cyclin E peptide binding, activator screen; normalized activity (activation), % at 26.1 µM; actives 0.13% (n = 650,000); AID 1259310; in the data active = normalized activity above about 1.9%;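 note: purified mutant Fbw7 with reduced substrate affinity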
# GPR151 activ: activators of human GPR151 | activation, % at 11.2 µM | actives 1% (n = 650,000) | Q8TDV0 | AID 1508602 | PathHunter beta-arrestin GPR151 cells, luminescence; in the data active = activation above about 4.9%;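 note: 0% = median of compound wells and 100% = cells with positive control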
# MITF primary: blocks human microphthalmia-associated transcription factor | O75030 | AlphaScreen MITF homodimerization, bead proximity signal | inhibition, % at 2.6 µM | actives 0.91% (n = 650,000) | AID 1259374; in the data active = inhibition above about 50%;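 note: 0% = vehicle wells with protein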
# Target sequence (O75030 whole entry, looked up): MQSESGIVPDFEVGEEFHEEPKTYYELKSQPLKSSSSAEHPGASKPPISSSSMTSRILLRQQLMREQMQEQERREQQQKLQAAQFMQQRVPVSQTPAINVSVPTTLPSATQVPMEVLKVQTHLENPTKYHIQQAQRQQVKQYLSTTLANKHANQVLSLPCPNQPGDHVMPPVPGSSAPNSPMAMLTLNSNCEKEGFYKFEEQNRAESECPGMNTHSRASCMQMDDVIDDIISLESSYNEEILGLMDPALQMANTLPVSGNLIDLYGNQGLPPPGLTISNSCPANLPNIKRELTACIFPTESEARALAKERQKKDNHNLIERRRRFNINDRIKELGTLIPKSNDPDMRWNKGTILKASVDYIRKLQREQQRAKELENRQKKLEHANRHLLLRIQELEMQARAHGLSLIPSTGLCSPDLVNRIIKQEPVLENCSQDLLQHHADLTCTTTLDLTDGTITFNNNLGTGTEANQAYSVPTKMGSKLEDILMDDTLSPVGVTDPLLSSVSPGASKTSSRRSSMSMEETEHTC
# TEAD-YAP inh: TEAD-YAP interaction inhibition; actives 1.4% (n = 640,000); inhibition, % at 9.12 µM; HEK-TIYL cells, TEAD-Gal4/YAP UAS-luciferase luminescence; AID 1259422; in the data active = inhibition above about 32%;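 note: 0% = median of test compound wells and 100% = reference inhibitor wells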
# MITF inh conf: human MITF inhibition, confirmation | shares compounds with MITF primary | AlphaScreen MITF homodimerization, biotin/His-MITF beads | inhibition, % at 2.6 µM | actives 16% (n = 4,700) | AID 1259372;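 active = inhibition above a cutoff derived from the DMSO control wells, cut at about 28% in these data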;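 note: 0% = MITF dimer wells with DMSO only; inhibitors lower the bead chemiluminescence by keeping MITF from dimerizing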
# AlphaScreen intf2: counter-screen: compounds optically interfering with AlphaScreen; shares compounds with MITF primary; LysRS AlphaScreen counterscreen, signal interference, triplicate; inhibition, % at 2.6 µM; actives 7.6% (n = 4,700);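 active = inhibition above a cutoff derived from the DMSO control wells, cut at about 30% in these data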
# * hit, by the source's call; / = not tested or not shown. Compounds with a hit are over-represented: about 3.4% of the library has one in this group of screens.
SMILES,FBW7 act,GPR151 activ,MITF primary,TEAD-YAP inh,MITF inh conf,AlphaScreen intf2
Cc1ccc2c(C(=O)CNc3nccs3)c(C)[nH]c2c1,0.3,0.5,2.1,-17.2,/,/
CS(=O)(=O)NCCOc1ccc(S(=O)(=O)NCc2ccccc2)cc1,0.0,0.3,22.6,2.3,/,/
O=C(c1ccc([N+](=O)[O-])cc1)N1CCN(Cc2ccccn2)CC1,0.0,-0.2,64.0*,3.0,-10.1,-5.3
COc1ccc(O)c(CN2CCN(Cc3ccc(OC)c(C)c3)C(CCO)C2)c1 (stereo not drawn),-0.2,0.0,1.5,-3.7,/,/
O=C(c1cc(Cc2ccccc2)no1)N1CCCC1,0.1,0.1,52.7*,-17.3,-5.0,-0.9
Cc1ccc(CN2CCN(C3CCCCC3)CC2)cc1,-0.1,-0.5,65.4*,-12.3,3.1,17.7
O=C1C2C3C=CC(C4CC34)C2C(=O)N1c1ccccc1-c1ccccc1 (stereo not drawn),0.0,-0.4,3.8,0.8,/,/
Cc1cccc(NC(=O)c2cccc(S(=O)(=O)Nc3ccccc3)c2)c1,0.1,2.8,-2.5,0.3,/,/
COc1ccc(C(=O)Nc2nnc(-c3ccco3)o2)c(OC)c1,-0.1,-1.3,1.9,-30.3,/,/
COc1ccc(-c2nc(Nc3ccccc3)c3ncn(-c4ccsc4)c3n2)cn1,0.3,-2.4,16.2,0.3,/,/
CCOC(=O)N1CCN(C(=O)Cn2cnc3ccccc32)CC1,-0.1,0.8,-0.2,7.2,/,/
CN(C)c1ccc(NC2CC(=O)N(c3ccc(O)cc3)C2=O)cc1 (stereo not drawn),-0.5,1.9,71.2*,11.9,30.3*,31.0*
Cc1sc(NC(=O)c2ccc(Cl)s2)c(C(N)=O)c1C,0.0,-1.5,-6.5,-61.4,/,/
CN(CCc1ccccn1)Cc1ccc(F)c(Br)c1,0.3,-0.8,67.7*,7.7,-9.3,-5.6
Fc1ccccc1CN1CCN(C2CCCCC2)CC1,-0.2,0.8,61.3*,1.1,8.1,-0.8
O=C(Nc1ccc(Cl)c(-c2nc3ccccc3o2)c1)c1cccnc1,0.1,0.7,14.8,-3.4,/,/
COC(=O)c1c(C)oc2ccc(N(C(=O)c3ccccc3Cl)S(=O)(=O)c3ccccc3)cc12,0.1,2.7,9.5,-5.1,/,/
COC(=O)C1=CN(CC23CC4CC(CC(C4)C2)C3)C=C(C(=O)OC)C1c1ccc(F)cc1,0.3,0.1,65.3*,-2.8,-2.4,-1.8
CCN1CCN(C2CCN(Cc3cc(OC)ccc3OC)CC2)CC1,0.4,0.4,60.9*,9.6,-5.5,-6.1
CCN(CC)c1ccc(/C=N/NC(=O)c2nonc2N)cc1,-0.2,-3.9,-19.3,45.6*,/,/
CC(C)(C)c1ccc(NC(=O)c2cnc3n(c2=O)CCS3)cc1,0.1,0.2,-7.0,-18.5,/,/
COc1ccc(CCNC(=O)/C=C/c2ccc(C)cc2)cc1,0.0,-1.8,-5.7,-24.3,/,/
CCN1CCN(CC(=O)N/N=C/c2cc(Br)cs2)CC1,0.6,0.3,67.8*,19.9,-0.9,3.1
COc1cc(OC)cc(C(=O)N(C)CCc2ccccn2)c1,0.0,0.1,70.9*,-1.9,7.0,3.9
COc1ccccc1CN1CCN(S(=O)(=O)c2ccccc2)CC1,0.1,-0.9,63.2*,-3.5,1.0,9.4
SMILES,FBW7 act,GPR151 activ,MITF primary,TEAD-YAP inh,MITF inh conf,AlphaScreen intf2
Cn1c(-c2cccc([N+](=O)[O-])c2)cnc1NCc1cccc(O)c1,-0.1,0.3,39.0,-10.4,/,/
O=C(O)c1c(Cl)nc(Cl)c([N+](=O)[O-])c1Cl,-0.1,0.4,6.1,15.1,/,/
CN(C)c1ccc(/C=N/NC(=O)c2n[nH]c3c2CCC3)cc1,0.0,0.8,10.3,35.0*,/,/
COc1cc(CN2CCN(Cc3cccc4ccccc34)CC2)c([N+](=O)[O-])cc1OC,-0.2,2.3,70.1*,-15.4,11.9,0.1
CC1(c2cc(C(F)(F)F)n3nc(C(=O)N4CCC(c5ccncc5)CC4)cc3n2)CC1,-0.2,1.1,55.9*,-20.7,-14.6,-6.6
Cc1cccn2c(CNC3CCCc4ccccc43)c(C(=O)N3CCOCC3)nc12 (stereo not drawn),0.0,-0.8,-4.3,-7.1,/,/
CC(C)n1cnc2c(NC3CCN(Cc4ccccc4)CC3)nc(Nc3ccccn3)nc21,0.0,-0.5,13.4,30.3,/,/
CC(C)c1ccc(NC(=O)c2ccc([N+](=O)[O-])cc2)cc1,0.0,-1.3,20.9,-19.7,/,/
